# HCMV antiviral = inhibitors of human cytomegalovirus | HFF cells, HCMV-luciferase reporter, 72 h; hits give low values | activity change, negative = inhibition, % at 57.5 µM | 410,000 compounds, 4.5% hits; in the data active = activity change below about -60%; inconclusive = no clear call, values can overlap the other calls; inactive = above about -39%; note: % is set by controls: 0 for no effect and ±100 for the full control effect
#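 Luciferase read-out from HCMV-luciferase-infected HFFs (MOI 1 PFU/cell) 72 h post infection at 37C; compounds added after 16 h cell attachment; activity normalized between buffer-only basal and Salinomycin (10uM) inhibitor controls.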
# Pf growth 48h = P. falciparum growth inhibition at 48 hours (one generation); P. falciparum luciferase growth in erythrocytes, 48 h; Potency, µM (series often up to 28.7 µM), for the others: top-dose activity change, negative = inhibition, most hits filed as inhibitors; 310,000 compounds, 5.9% hits; note: potency is the fitted concentration of half-maximal effect; % is set by controls: 0 for no effect and ±100 for the full control effect
#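 Erythrocytes infected with P. falciparum carrying an integrated firefly luciferase reporter (2% hematocrit, 0.1% parasitemia final) were exposed to compounds in RPMI 1640 with 0.5% Albumax at 37 C, 5% CO2. Growth inhibition was scored as reduced luminescence.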
# HCV inh = inhibitors of hepatitis C virus infection; Huh7.5.1 HCVcc-Cre infection, luciferase reporter, 44 h; Potency, µM (top dose mostly 41.8 µM), inactives show at the top dose activity change, negative = inhibition, actives largely listed as inhibitors; 340,000 compounds, 3.4% hits; note: potency is the fitted concentration of half-maximal effect; % is set by controls: 0 for no effect and ±100 for the full control effect
#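 Seed cells (1,000/well) for 4 h; treat with compound and infect with HCVcc-Cre, moi about 0.5. Incubate 44 h, then detect luciferase activity.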
# Pf growth 96h = inhibits malaria parasite growth, 96 h; P. falciparum luciferase reporter growth, 96 h; Potency, µM (titrated, usually from 28.7 µM), without a hit: top-dose activity change, negative = inhibition, usual class: inhibitors; 320,000 compounds, 6.9% hits; AID 504834; note: potency is the fitted concentration of half-maximal effect; % is set by controls: 0 for no effect and ±100 for the full control effect
#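 P. falciparum expressing integrated firefly luciferase, in erythrocytes at 2% hematocrit, 0.05% parasitemia, incubated with compounds 96 h at 37 C, 5% CO2. Growth inhibition read as loss of luminescence; two-generation exposure targets delayed-death apicoplast inhibitors.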
# SARS PLP yeast = blocks SARS-CoV papain-like protease in a yeast assay. 330,000 compounds, 0.19% hits. S. cerevisiae expressing SARS-CoV PLpro, growth rescue. Potency, µM (series often up to 32.9 µM), without a hit: top-dose activity, positive = growth rescue, hits mostly activators. AID 485353; calls by dose curve; note: potency is the fitted concentration of half-maximal effect; 0% is about no effect; nearly all actives have a fitted effect of over 55% in size
# Sm TGR block = S. mansoni TGR enzyme inhibition; Potency, µM (highest dose often 114 µM), for inactives: at the highest dose activity change, negative = inhibition, usual class: inhibitors; Q962Y6; AID 485364; 360,000 compounds, 3% hits; purified TGR, DTNB reduction, TNB absorbance 405 nm; note: potency is the fitted concentration of half-maximal effect; % is set by controls: 0 for no effect and ±100 for the full control effect; nearly all actives have a fitted effect of over 60% in size
#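 First, TGR (20 nM dispensed) and NADPH were mixed with compound. Second, a 15 min room-temperature incubation followed. Third, further NADPH and then DTNB were added to start the reaction. Finally, TNB absorbance was monitored kinetically.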
# * = called active by the depositor; u = inconclusive; x = not tested or not shown; [ ] = remark or other dose. An excerpt weighted towards active compounds, which were near 15% of everything screened. Unless noted, calls come from the whole dose curve; as a rule, active = well fitted curve in the direction sought with a large enough effect; inconclusive = small, poorly fitted or top-dose-only effect, or another doubt; inactive = no such curve, though single readings can be large; an effect the other way counts as inactive or inconclusive.
SMILES,HCMV antiviral,Pf growth 48h,HCV inh,Pf growth 96h,SARS PLP yeast,Sm TGR block
CC(=O)OC(/C(O)=C(\C#N)c1nc2ccccc2[nH]1)c1ccccc1 (centres undefined),-95.6*,u,-18.1%,9.28µM*,1.6%,6.2%
CC(NCC(O)COC1CCC(C(C)(C)C)CC1)c1ccccc1 (centres undefined),u,u,u,u,-22.5%,-1.0%
CSCCC(NS(=O)(=O)c1ccccc1F)C(=O)Nc1ccncc1 (centres undefined),27.6,u,12.9%,u,-4.1%,3.7%
Cc1n[nH]c(C)c1CCc1nc2c3ccccc3nc(SCC(=O)Nc3ccccc3F)n2n1,-72.7*,x,u,u,-3.9%,-7.5%
CN(CC(=O)Nc1ccc(F)c(F)c1F)C(=O)c1nn(Cc2ccccc2)c(=O)c2ccccc12,0.0,x,u,x,3.1%,x
CCOC(=O)N1CCC(N2Cc3cccc(C(=O)Nc4ccc(CC)cc4)c3C2=O)CC1,65.2,x,0.7%,47.0%,0.7%,-14.3%
COCCn1c(SCC(=O)Nc2ccc(S(=O)(=O)N(C)C)cc2)nc2ccccc21,7.3,x,-17.5%,4.15µM*,-5.7%,-9.6%
C=C1/C=C(\C)[C@](C)(O)C[C@H](O)CC(=O)[C@H](O)[C@@H](O)[C@H](C)C[C@H](C)OC(=O)/C(C)=C/CC/C=C/[C@@H]2O[C@H]2C[C@H](C)C1,x,x,11.4%,x,3.9%,x
Cc1c(Cl)cccc1NC(=S)NCC(C)C,u,u,-3.3%,3.29µM*,u,-1.0%
COc1ccc(CN(C)CC(=O)Nc2ccccc2C(=O)NC2CC2)cc1F,40.8,x,u,x,2.0%,x
O=C(NCC1CC1)c1ccc(Oc2cc(Cl)cc(Cl)c2)o1,14.0,11.7µM*,u,9.28µM*,-2.9%,u
CCOc1ccc(/C=N/NC(=O)c2ccncc2)cc1OC,71.0,x,x,x,x,x
COc1ccc(Cc2nnc(NC(=O)CS(=O)(=O)Cc3ccccc3)s2)cc1,16.8,x,0.8%,x,x,x
O=C(NC1CC1)C1CCN(C2CCN(C(=O)CC3=CCCCC3)CC2)CC1,-7.6,-18.3%,-4.0%,u,0.9%,5.0%
COc1cccc(NC(=O)c2cccc(Cl)c2)c1,94.8,94.1%,-18.7%,163.1%,4.6%,6.9%
Cn1nnnc1SC1CC(=O)N(c2ccccc2)C1=O (centres undefined),10.5,2.2%,23.0%,-45.3%,-4.9%,1.58µM*
CCC(=O)N1CCc2cc(S(=O)(=O)CCC(=O)Nc3ccc(OC(F)(F)F)cc3)ccc21,-32.3,x,x,x,x,-12.6%
COC(=O)[C@]1(C)CCC[C@@]2(C)C3CC[C@@]4(C)C[C@]3(CCC21)CC(=O)N4 (some centres undefined),-8.2,1.9%,22.7%,u,4.8%,-2.7%
Cc1c(N2C(=O)/C(=C\c3ccc(N(C)C)cc3)N(C)C2=S)c(=O)n(-c2ccccc2)n1C,-65.0*,2.4%,-6.8%,-23.2%,10.3%,-9.6%
CC(C)COc1ccc(C(=O)CCN2CCCCC2)cc1,6.7,10.8%,u,-23.3%,-12.5%,0.355µM*
O=c1c(N2CCN(c3cccc(C(F)(F)F)c3)CC2)csc2ccccc12,-4.0,x,x,x,x,1.8%
COc1ccc(Cl)cc1NC(=O)CN1CCCCCC1,-3.5,-5.5%,-9.9%,u,-0.2%,-9.1%
COc1ccc(C(=O)CCN2CCCC(C)C2)cc1 (centres undefined),-28.3,-18.9%,26.8%,243.4%,-3.5%,0.282µM*
CC1(C)Cc2c(cnn2-c2ccc(F)cc2)C(NC(=O)CCn2cncn2)C1 (centres undefined),50.3,-2.3%,x,u,1.4%,-18.5%
Cc1cc(Cl)ccc1NC(=O)CN1CCN(C(=O)c2ccco2)CC1,-14.1,10.4µM*,9.8%,-6.7%,7.2%,-30.4%
SMILES,HCMV antiviral,Pf growth 48h,HCV inh,Pf growth 96h,SARS PLP yeast,Sm TGR block
O=C(NC1CCN(Cc2ccccc2)CC1)c1ccc2c(c1)[nH]c(=O)n2Cc1ccc(F)cc1,-85.7*,-3.7%,2.51µM*,73.7%,0.4%,4.5%
COC(=O)c1cc(CSc2nc3ccccc3c(=O)n2C)oc1C,-73.9*,u,u,-11.6%,-2.8%,1.4%
CCCC(=O)N1CCN(c2ccc(NC(=O)c3cc4ccccc4o3)cc2)CC1,-7.3,u,10µM*,11.1%,-1.7%,-4.8%
CC(C)[C@@H](CO)NS(=O)(=O)c1ccc(Br)cc1F,8.9,x,14.1%,x,16.1%,x
CCOC(=O)C1CCCN(C(=O)c2cc(-c3ccc(C)cc3)nc3ccccc23)C1 (centres undefined),63.3,1.1%,-19.5%,13.9%,-15.5%,11.7%
O=c1c2c(-c3ccccc3)csc2nc2c3ccccc3c(NCCN3CCOCC3)nn12,u,3.29µM*,u,1.17µM*,18.4%,u
Cc1cnc(C(=O)Nc2ccc(S(=O)(=O)NCC(C)C)cc2)cn1,-23.9,u,-10.7%,9.28µM*,0.2%,-1.1%
CC1=C(C(N)=O)C(c2ccc(F)cc2)n2nc(-c3ccc(N(C)C)cc3)nc2N1 (centres undefined),5.1,x,x,x,x,-7.3%
CCCCC1=CC2=C(c3ccco3)C(=O)C(C)(OC(=O)c3ccc(OC)cc3)C(=O)C2=CN1CCN1CCOCC1 (centres undefined),x,u,-12.4%,10.4µM*,1.0%,44.7µM*
c1ccc2c(c1)Sc1ccccc1-n1cnnc1-2,-11.1,u,6.6%,9.28µM*,1.8%,-21.3%
COc1ccc(CNCCC2(Cc3ccccc3)CC(C)N(C)CC2C)cc1OC (centres undefined),-0.2,u,7.94µM*,-4.0%,1.2%,33.8%
CC(=O)Nc1ccccc1OCc1cc(=O)n2c(C)csc2n1,-1.0,x,x,x,x,5.7%
Cn1nc(-c2ccc(NCCO)c([N+](=O)[O-])c2)c2ccccc2c1=O,68.1,-8.0%,-15.3%,5.22µM*,0.3%,1.9%
O=c1c2ccccc2nc(/C=C/c2cc(Br)ccc2O)n1CCO,-98.2*,x,14.1µM*,x,x,x
O=C(/C=C/c1ccccc1[N+](=O)[O-])N1CCCCC1,31.2,35.8%,-0.4%,12.4%[5.75 µM],-1.3%,-7.3%
CCOc1cc(Br)c(C2C(C(=O)OC)=C(C)NC3=C2C(=O)c2ccccc23)cc1OCC (centres undefined),-28.8,x,x,x,x,22.4µM*
O=C(CCc1nnc2ccc(NCc3ccccc3)nn12)NC1CCCCC1,u,7.7%,13.4%,11.7µM*,2.3%,9.1%
O=C(Nc1ccn(Cc2ccccc2F)n1)c1ccc(COc2ccccc2Cl)cc1,-97.6*,u,15.8µM*,x,-5.6%,3.9%
